This is an account of results in ChEMBL document CHEMBL1961873, “Compounds: GSK PKIS; Assays: Nanosyn kinase panel” (2012).

Sequence of Mitogen-activated protein kinase 14 (Homo sapiens) (Q16539 whole entry): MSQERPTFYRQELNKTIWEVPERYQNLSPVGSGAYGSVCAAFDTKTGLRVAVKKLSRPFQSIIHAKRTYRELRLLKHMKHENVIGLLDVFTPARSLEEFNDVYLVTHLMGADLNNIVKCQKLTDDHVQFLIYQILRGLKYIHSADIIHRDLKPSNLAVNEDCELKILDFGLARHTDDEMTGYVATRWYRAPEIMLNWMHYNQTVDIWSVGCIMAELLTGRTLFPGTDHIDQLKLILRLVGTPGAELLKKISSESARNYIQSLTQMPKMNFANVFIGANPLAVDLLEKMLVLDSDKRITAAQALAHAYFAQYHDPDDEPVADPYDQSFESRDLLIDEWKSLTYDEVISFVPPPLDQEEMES

The target in one test is SRSF protein kinase 3 (Homo sapiens) (UniProt Q9UPE1). The note with it: at 1 µM.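 Note: values are mean inhibition of MSSK1 (alias of SRPK3).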
Sequence of SRSF protein kinase 3 (Homo sapiens) (Q9UPE1 whole entry): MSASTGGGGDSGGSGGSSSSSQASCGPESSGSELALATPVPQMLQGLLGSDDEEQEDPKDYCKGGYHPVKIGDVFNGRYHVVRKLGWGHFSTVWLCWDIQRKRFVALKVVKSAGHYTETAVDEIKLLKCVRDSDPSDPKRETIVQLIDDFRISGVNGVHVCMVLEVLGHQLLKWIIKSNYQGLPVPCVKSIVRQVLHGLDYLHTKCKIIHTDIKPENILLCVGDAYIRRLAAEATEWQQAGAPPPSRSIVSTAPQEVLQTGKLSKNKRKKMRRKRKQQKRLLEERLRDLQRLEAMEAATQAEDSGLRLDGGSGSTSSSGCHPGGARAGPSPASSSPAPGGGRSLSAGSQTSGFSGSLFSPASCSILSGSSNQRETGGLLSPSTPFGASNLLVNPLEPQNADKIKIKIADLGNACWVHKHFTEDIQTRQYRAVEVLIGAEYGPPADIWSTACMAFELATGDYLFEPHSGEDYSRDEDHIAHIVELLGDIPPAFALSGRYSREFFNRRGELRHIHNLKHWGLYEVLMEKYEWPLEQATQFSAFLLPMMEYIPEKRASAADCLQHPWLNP
As for `COc1cc2ncn(-c3cc(OCc4ccccc4S(C)(=O)=O)c(C#N)s3)c2cc1OC`, the inhibition was 1.49%. For the compound `CN(c1ccc(NC(=O)Nc2ccc(OC(F)(F)F)cc2)cc1)c1ccnc(Nc2cccc(S(N)(=O)=O)c2)n1`, the inhibition is 16.6%.

On to `ON=C1CCc2cc(-c3nc(C4CCNCC4)[nH]c3-c3ccncc3)ccc21`, for which the inhibition was -2.19%. Same read-out and setting: the figure for `[O-][S+]1CCN(Cc2ccc(-c3ccc4ncnc(Nc5ccc(OCc6ccccc6)c(Cl)c5)c4c3)o2)CC1` is 0.03%. Take `NS(=O)(=O)c1ccc(NC=C2C(=O)Nc3ccc4ncsc4c32)cc1`: the inhibition is -0.55%. Same read-out and setting: as for `OCc1ccc(-c2nc(-c3ccccn3)c(-c3ccc4c(c3)OCO4)[nH]2)cc1`, the figure is -0.15%; as for `COc1cc(Nc2nccc(-c3cnn4ncccc34)n2)cc(OC)c1`, -1.27%; as for `Cc1ccc2c(-c3ccnc(Nc4ccc5c(c4)OCCO5)n3)c(-c3ccc(C(F)(F)F)cc3)nn2n1`, -1.1%. On to `Nc1nccc(-c2c(-c3ccc(F)cc3)ncn2CCCN2CCOCC2)n1`, for which the inhibition is -1.79%. Still for that read-out and setting: the figure for `COc1cccc(-n2nc(C)c3c(N/N=C(\C)c4ccncc4)ncnc32)c1` is -1.75%; for `Nc1nccc(-c2c(-c3ccc(F)cc3)nn3cc(C(F)(F)F)ccc23)n1` it is -1.99%. On the same count and under the same terms, the figure for `COc1cc(/C=N/Nc2ncnc3c2cnn3C(C)C)ccc1O` is -1.29%.

On to `NC(=O)c1cccc(Nc2nccc(Nc3cccc(F)c3)n2)c1`, for which the inhibition is -0.91%. The same measure, in the same setting: the figure for `COC(=O)Nc1nc2cc(Oc3ccc(NC(=O)Nc4cccc(Br)c4)cc3)ccc2[nH]1` is 1.64%.

In the case of `NS(=O)(=O)c1ccc(Nc2cc(-c3cccc(O)c3)n[nH]2)cc1`, the inhibition is -0.83%. On the same count and under the same terms, the figure for `Cc1ccc2c(-c3ccnc(Nc4cccc(C(F)(F)F)c4)n3)c(-c3ccccc3)nn2n1` is -0.19%.

A further test has as its target Mitogen-activated protein kinase 14 (Homo sapiens) (UniProt Q16539). The note with it: at 0.1 µM.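 Note: values are mean percent inhibition of p38α kinase from the GSK PKIS published kinase inhibitor set screen.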
With `CN1CCN(C(=O)c2ccc(NC(=O)Nc3ccc(N(C)c4ccnc(Nc5ccc(CS(C)(=O)=O)cc5)n4)cc3)cc2)CC1`, the inhibition worked out at 3.65%.

For the compound `Oc1cccc(-c2nc(-c3ccccc3)[nH]c2-c2ccncc2)c1`, the inhibition came out at 34.9%.

`COc1cccc(-n2ncc3c(N/N=C/c4ccc(C)cc4)ncnc32)c1`: the inhibition came to 6.95%.

Turning to `CN(C)CCCn1c(-c2nonc2N)nc2cnccc21`, the inhibition is 5.93%. Consider `NS(=O)(=O)c1cccc(-c2cc3ccncc3cc2OCc2ccccc2)c1`, for which the inhibition worked out at 2.47%. On the same count and under the same terms, as for `O=C1Nc2ccccc2/C1=C/Nc1ccc2[nH]c(=O)[nH]c2c1`, the figure is 11.6%; as for `Cc1ccc(C(=O)NC2CC2)cc1-c1ccc2[nH]ncc2c1`, 3.93%; as for `N#Cc1c(NC(=O)c2ccccc2F)sc2c1CCCC2`, -1.85%. With `COC(=O)c1ccc2c(c1)C(=Cc1cc(Br)c(O)c(Br)c1)C(=O)N2`, the inhibition was 5.88%.

For `NS(=O)(=O)c1ccc(N/N=C2\C(=O)Nc3ccc(Cl)cc32)cc1`, the inhibition is 0.03%. On the same count and under the same terms, the figure for `O=C(Nc1ccc(Oc2ccc3[nH]c(NC(=O)c4ccco4)nc3c2)cc1)Nc1cc(C(F)(F)F)ccc1F` is 4.66%.

For the compound `CS(=O)(=O)Nc1cccc(-c2ccc3c(NC(=O)C4CC4)n[nH]c3c2)c1`, the inhibition is -1.33%. Turning to `c1ccc(Nc2ncc(-c3ccccc3)o2)cc1`, the inhibition is 9.09%.

On to `CC(C)c1ccc(Nc2nccc(-c3cnn4ncccc34)n2)cc1`, for which the inhibition is -1.86%. Same read-out and setting: the figure for `CCS(=O)(=O)c1ccc(OC)c(Nc2ncc(-c3cccc(OC)c3)o2)c1` is 4.78%; for `N#Cc1cccc(Nc2nccc(-c3cnn4ncccc34)n2)c1` it is 3.74%; for `COc1cc2ncnc(Nc3ccc4c(cnn4Cc4ccccc4)c3)c2cc1OC` it is 4.33%. On the same count and under the same terms, the figure for `COc1cc2ncn(-c3cc(OCc4ccccc4S(C)(=O)=O)c(C#N)s3)c2cc1OC` is 4.48%. For the compound `CN(c1ccc(NC(=O)Nc2ccc(OC(F)(F)F)cc2)cc1)c1ccnc(Nc2cccc(S(N)(=O)=O)c2)n1`, the inhibition was found to be 4.8%. On the same count and under the same terms, as for `ON=C1CCc2cc(-c3nc(C4CCNCC4)[nH]c3-c3ccncc3)ccc21`, the figure is 25.4%; as for `[O-][S+]1CCN(Cc2ccc(-c3ccc4ncnc(Nc5ccc(OCc6ccccc6)c(Cl)c5)c4c3)o2)CC1`, 16.9%; as for `NS(=O)(=O)c1ccc(NC=C2C(=O)Nc3ccc4ncsc4c32)cc1`, 5.49%. For the compound `OCc1ccc(-c2nc(-c3ccccn3)c(-c3ccc4c(c3)OCO4)[nH]2)cc1`, the inhibition came to 4.43%.

Regarding `COc1cc(Nc2nccc(-c3cnn4ncccc34)n2)cc(OC)c1`, the inhibition was 2.59%. Still for that read-out and setting: the figure for `Cc1ccc2c(-c3ccnc(Nc4ccc5c(c4)OCCO5)n3)c(-c3ccc(C(F)(F)F)cc3)nn2n1` is 3.33%. The same measure, in the same setting: the figure for `Nc1nccc(-c2c(-c3ccc(F)cc3)ncn2CCCN2CCOCC2)n1` is 21.2%; for `COc1cccc(-n2nc(C)c3c(N/N=C(\C)c4ccncc4)ncnc32)c1` it is 1.46%; for `Nc1nccc(-c2c(-c3ccc(F)cc3)nn3cc(C(F)(F)F)ccc23)n1` it is 7.89%. The same measure, in the same setting: as for `COc1cc(/C=N/Nc2ncnc3c2cnn3C(C)C)ccc1O`, the figure is 1.82%; as for `NC(=O)c1cccc(Nc2nccc(Nc3cccc(F)c3)n2)c1`, 2.29%; as for `COC(=O)Nc1nc2cc(Oc3ccc(NC(=O)Nc4cccc(Br)c4)cc3)ccc2[nH]1`, 7.25%. Regarding `NS(=O)(=O)c1ccc(Nc2cc(-c3cccc(O)c3)n[nH]2)cc1`, the inhibition was found to be 4.9%. On the same count and under the same terms, the figure for `Cc1ccc2c(-c3ccnc(Nc4cccc(C(F)(F)F)c4)n3)c(-c3ccccc3)nn2n1` is 37.5%.
